The sample as a whole holds a higher share of hits than the screen did.
ClpP mod: qHTS Assay for Activators of ClpP. Potency, µM (doses to about 57.5 µM), inactives show at the top dose activity change, negative = active. 340,000 tested, 1.9% active. purified B. subtilis ClpP, FRET peptide cleavage, 20 min; active = well fitted falling curve with a large enough effect; inconclusive = small, poorly fitted or top-dose-only effect; inactive = no such curve, though single readings can be large or run the other way; note: potency is the fitted concentration of half-maximal effect; the source files actives as falling curves though it sought activators and does not explain the sign; nearly all actives have a fitted effect of over 65% in size
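ClpP 10 microg/mL final, pH 8 Tris/KCl buffer with BSA, glycerol, Tween-20; compound pinned in; FRET-FV substrate; RT 20 min; Ex320/Em430; ΔFRET vs ADEP 5.8 microM, DMSO, no enzyme.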
MLL CXXC-DNA inh: blocks binding of human MLL CXXC domain to DNA; Q03164; MLL-CXXC / FITC-HOXA9 DNA fluorescence polarization; Potency, µM (top dose mostly 115 µM), inactives show at the highest dose activity change, negative = inhibition, most hits filed as inhibitors; 290,000 tested, 0.037% active; AID 2662; active = well fitted inhibition curve with a large enough effect in the polarisation, with a control signal flat, not every such curve was filed as active; inconclusive = small, poorly fitted or top-dose-only effect, or effect the other way, or a change in a side signal; inactive = no such curve, though single readings can be large or run the other way; the % refers to the polarisation; note: potency is the fitted concentration of half-maximal effect
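Fluorescence polarization: 7 uM MLL-CXXC (stock) preincubated 5 min with compounds, then 50 nM fluorescein-HOX-A9 DNA (stock) added; 30 min ambient. Buffer 50 mM Tris-HCl pH 7.5, 50 mM NaCl, 1 mM DTT, 0.05% BSA.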
Menin-MLL TR inh: menin-MLL binding inhibition, Texas Red mutant peptide; 270,000 tested, 0.23% active; Potency, µM (titrated, usually from 61.6 µM), without a hit: at the top dose FP activity change, negative = inhibition, most hits filed as inhibitors; O00255; AID 1768; Menin + Texas Red MLL mutant peptide, fluorescence polarization; active = well fitted inhibition curve with a large enough effect in the polarisation, with a control signal flat, not every such curve was filed as active; inconclusive = small, poorly fitted or top-dose-only effect, or effect the other way, or a change in a side signal; inactive = no such curve, though single readings can be large or run the other way; the % refers to the polarisation; note: potency is the fitted concentration of half-maximal effect; % of control where 0% means no effect
p53 reactivator: mutant p53 re-activation in reporter cells | H1299 p53-A138V BP100-luciferase reporter, luminescence, 24 h | Potency, µM (doses to about 92.2 µM), inactives show at the top dose activity change, positive = activation, most hits filed as activators | 320,000 tested, 0.063% active | AID 504706; note: potency is the fitted concentration of half-maximal effect; % of control where 0% means no effect; nearly all actives have a fitted effect of over 45% in size
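p53-null H1299 cells stably carrying temperature-sensitive p53-A138V and a BP100-luciferase reporter were pinned with compounds (4-point, 1:5 series) and held 24 hrs at 37 deg C. Luminescence was read 10 min after detection reagent.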
Menin-MLL FL inh: menin-MLL binding inhibition, fluorescein peptide; AID 1766; 290,000 tested, under 10 active; FP activity change, % at 61.4 µM; Fluorescence polarization, fluorescein-MLL peptide displacement from menin; active = well fitted curve in the direction sought with a large enough effect in the polarisation, not every such curve was filed as active; inconclusive = small, poorly fitted or top-dose-only effect, or effect the other way, or a change in a side signal; inactive = no such curve, though single readings can be large or run the other way; the % refers to the polarisation; note: % of control where 0% means no effect
MLL CXXC FP-Fl: inhibitors of human MLL CXXC domain-DNA interaction; shares compounds with MLL CXXC-DNA inh; MLL CXXC-DNA binding, fluorescein FP; Potency, µM (titrated, usually from 345 µM), for inactives: top-dose activity change, negative = inhibition, usual class: inhibitors; 200 tested, 70% active; AID 624160; note: potency is the fitted concentration of half-maximal effect; nearly all actives have a fitted effect of over 80% in size
MLL CXXC TxRed: disrupts human MLL CXXC domain binding to DNA, Texas Red; shares compounds with MLL CXXC-DNA inh; MLL CXXC-DNA binding, Texas Red fluorescence polarization; Potency, µM (titrated, usually from 345 µM), without a hit: at the highest dose activity change, negative = inhibition, hits mostly inhibitors; 200 tested, 40% active; AID 624161; note: potency is the fitted concentration of half-maximal effect; % is set by controls: 0 for no effect and ±100 for the full control effect; nearly all actives have a fitted effect of over 75% in size
MLL CXXC TRF: MLL CXXC-DNA interaction inhibition, HTRF readout. MLL CXXC-DNA binding, HTRF, biochemical. AID 624162. Potency, µM (titrated, usually from 172 µM), for inactives: top-dose activity change, negative = inhibition, most hits filed as inhibitors. shares compounds with MLL CXXC-DNA inh. 210 tested, 30% active; note: % is set by controls: 0 for no effect and ±100 for the full control effect; nearly all actives have a fitted effect of over 80% in size
* = called active by the depositor; ? = inconclusive; . = no result given; [ ] = dose if it differs, or a comment. Unless noted, calls come from the whole dose curve; as a rule, active = well fitted curve in the direction sought with a large enough effect; inconclusive = small, poorly fitted or top-dose-only effect, or another doubt; inactive = no such curve, though single readings can be large; an effect the other way counts as inactive or inconclusive.

SMILES	ClpP mod	MLL CXXC-DNA inh	Menin-MLL TR inh	p53 reactivator	Menin-MLL FL inh	MLL CXXC FP-Fl	MLL CXXC TxRed	MLL CXXC TRF
CCn1c(CSc2n[nH]c(N)n2)nc2cc(C(=O)O)ccc21	.	35.5µM*	?	-1.5%	-26.0	113µM*	113µM*	6.5%
O=C1COCCN1	.	.	-7.3%	.	-8.9	.	.	.
CCCNC(=O)N1N=C(c2ccc(N)cc2)c2cc3c(cc2C1C)OCO3 (stereo not given)	.	.	?	.	3.0	.	.	.
CCOC(=O)/C(=C/C=C1\Sc2cc(OCC)c(OCC)cc2N1CC)C(C)=O	.	?	-23.1%	-3.3%	?	0.565µM*	?	61.2%
COCCNC(=O)/C(C#N)=C/c1c(N2CCN(C)CC2)nc2c(C)cccn2c1=O	-24.6%	-6.0%	15.4%	-3.1%	-1.0	.	.	.
O=C(O)c1ccccc1-c1c2cc(Br)c(=O)c(Br)c-2oc2c(Br)c(O)c(Br)cc12	.	?	?	.	?	0.633µM*	5.03µM*	-61.7%
COc1cc(/C=C2\C(=O)NN(c3ccc(C)cc3)C2=O)cc([N+](=O)[O-])c1O	.	22.4µM*	?	-3.5%	3.2	17.9µM*	89.5µM*	97.1%
O=C(Nc1nnc(S(=O)(=O)N2CCCc3ccccc32)s1)c1ccccc1Br	0.4%	.	.	.	.	.	.	.
Cc1nc2nc(-c3cccs3)cn2nc1C	-12.6%	35.5µM*	-0.7%	?	?	126µM*	-2.9%	-1.2%
Cc1cc(=O)n2c3ccccc3n(CC(O)CN3CCN(CCO)CC3)c2c1C#N (stereo not given)	.	20.5%	-28.9%	-4.5%	6.6	.	.	.
Nc1ccc2cccnc2c1	-6.8%	.	.	.	.	.	.	.
CSC1=NCCCN1C(=O)c1c(-c2ccccc2Cl)noc1C	-0.8%	?	.	0.5%	-2.8	?	24.9%	-4.7%
O=C1C(Cl)=C(NS(=O)(=O)c2ccc([N+](=O)[O-])cc2)C(=O)c2ccccc21	.	50.1µM*	.	-17.5%	-2.2	56.5µM*	100µM*	76.9µM*
CCOC(=O)c1c(NC(C)=O)sc2c(OCCN(CC)CC)c(Br)ccc12	3.2%	35.5µM*	?	-1.8%	1.6	113µM*	4.9%	2.1%
Nc1nc(NC2CC2)c2ncn([C@H]3C=C[C@@H](CO)C3)c2n1	.	-5.0%	0.1%	.	-1.8	.	.	.
Nc1cc(C(=O)O)c(N)c2c1C(=O)c1ccccc1C2=O	0.5%	31.6µM*	.	10.1%	?	113µM*	40µM*	149.7%
CCOc1cc(C2Nc3ccccc3C(=O)N2c2ccccc2)c(Br)cc1OCC(=O)O (stereo not given)	?	3.9%	-2.0%	23.1%	-0.3	.	.	.
O=C1OC(c2ccc(Cl)cc2)/C(=C(/O)c2ccccc2)C1=O (stereo not given)	-0.1%	?	34.3%	?	-1.8	5.2%	126µM*	30.5%
Cc1cc(C)n(-c2nc(NC(C)C)nc(NC(C)(C)C)n2)n1	1.9%	.	.	.	.	.	.	.
Cc1ccc(NC(=O)CSc2nnc(-c3ccccc3)n2C)cc1	2.7%	.	.	.	.	.	.	.
COc1ccc(S(=O)(=O)NCc2cccn2Cc2cccc(C)c2)cc1OC	0.8%	.	.	.	.	.	.	.
S=C(NC1CCCCC1)N1CCN(C2CCCCC2)CC1	-10.6%	?	?	-1.5%	-10.5	?	13.7%	-0.3%
O=C(OCC1OC(OC(=O)c2cc(O)c(O)c(OC(=O)c3cc(O)c(O)c(O)c3)c2)[C@@H](OC(=O)c2cc(O)c(O)c(OC(=O)c3cc(O)c(O)c(O)c3)c2)C(OC(=O)c2cc(O)c(O)c(OC(=O)c3cc(O)c(O)c(O)c3)c2)C1OC(=O)c1cc(O)c(O)c(OC(=O)c2cc(O)c(O)c(O)c2)c1)c1cc(O)c(O)c(OC(=O)c2cc(O)c(O)c(O)c2)c1 (stereo not given in full)	.	63.1µM*	?	.	?	3.56µM*	4.48µM*	0.385µM*
O=C(Cc1cccs1)Nc1cccc(-c2nnc(-c3ccco3)o2)c1	.	8.3%	?	1.8%	0.1	.	.	.
O=C(Cc1ccc(S(=O)(=O)N2CCOCC2)s1)Nc1ccccc1Br	-0.5%	-10.5%	.	-8.5%	-2.9	.	.	.
SMILES	ClpP mod	MLL CXXC-DNA inh	Menin-MLL TR inh	p53 reactivator	Menin-MLL FL inh	MLL CXXC FP-Fl	MLL CXXC TxRed	MLL CXXC TRF
COC(=O)C1=C(C(=O)OC)[C@@H]2Nc3ccccc3[C@@]23C[C@@H](C(=O)OC)N(S(=O)(=O)c2ccc(C#N)cc2)C3=N1	.	.	-9.1%[11.7 µM]	.	-4.9[11.7 µM]	.	.	.
O=C1c2ccccc2-c2n[nH]c3cccc1c23	-2.3%	?	?	.	?	35.6µM*	?	17.9%
COC(=O)c1sc(N2C(=O)c3oc4ccc(C)cc4c(=O)c3C2c2ccc(O)c(OC)c2)nc1C (stereo not given)	0.4%	.	.	.	.	.	.	.
CCOc1cc(/C=C2\C(=O)NN(c3ccccc3)C2=O)cc([N+](=O)[O-])c1O	.	?	?	-1.7%	-6.5	.	.	.
COc1ccc2cc(Br)ccc2c1CC(=O)NCC1CCCO1 (stereo not given)	-2.1%	31.6µM*	3.5%	8.5%	0.9	-0.6%	30.0%	29.3%
Cc1ccc(C=C2C(=O)c3ccccc3C2=O)o1	1.3%	0.2%	24.4%	?	8.4	.	.	.
COC(=O)N1C2CC3(C)C=C(C)OC1(C)C3c1ccccc12 (stereo not given)	.	.	-3.1%[11.7 µM]	.	3.1[11.7 µM]	.	.	.
O=C(Cl)COCc1ccccc1	.	.	1.1%	.	-7.7	.	.	.
Cc1ccccc1S(=O)(=O)NC1OC(=O)C(Oc2ccccc2)=C1Br (stereo not given)	.	?	?	1.4%	0.2	.	.	.
O=C(CSC1=NS(=O)(=O)c2ccccc21)Nc1ccccc1	-1.2%	31.6µM*	-0.8%	-3.1%	0.7	-1.7%	113µM*	24.3µM*
Cn1cccc1C(=O)NCCc1ccc(Cl)cc1	-1.8%	-15.5%	.	23.5%	.	.	.	.
O=C(O)c1ccc(NC2=C/C(=N/S(=O)(=O)c3ccccc3)c3ccccc3C2=O)cc1	.	?	?	-9.4%	-5.3	?	?	77.3%
Cn1ncc(N=Cc2c(O)ccc3ccccc23)c1C(=O)Nc1cccc(Cl)c1	.	44.7µM*	?	2.3%	?	.	.	118.0%
